# Experimental data published in PubChem BioAssay AID1468 (National Center for Advancing Translational Sciences (NCATS), 2008).
# Where “and” joins values, the source holds several entries; their conditions need not be identical. Identical values can stand only once. About 1,100 (0.39%) of roughly 280,000 compounds were called active. A call without a number means that no potency is given here. About 7% were inconclusive and are not listed. The call rests on the fitted dose curve; in most records, active means well fitted inhibition curve with a large enough effect; inconclusive means small, poorly fitted or top-dose-only effect, or effect the other way; inactive means flat fitted curve, though single readings scatter. This excerpt belongs to a sample that is enriched for actives.
# Target: Microtubule-associated protein tau (Homo sapiens) (UniProt P10636)
# Assay: qHTS for Inhibitors of Tau Fibril Formation, Fluorescence Polarization; further: nearly all actives have a fitted effect of over 55% in size
# Details: K18 P301L tau heparin fibrillization, Alexa594 FP, 6 h; series mostly up to 57.7 µM
# How it was run: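 FP of Alexa 594-tau after heparin (20 uM) induction. Substrate: human K18 P301L, 15 uM unlabeled, 0.24 uM labeled. Buffer 100 mM sodium acetate pH 7. 6 hr, 37 C.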
# Potency means the concentration at half of the fitted maximal effect.
# Sequence of Microtubule-associated protein tau (Homo sapiens) (P10636 561-689 P618L limits assumed): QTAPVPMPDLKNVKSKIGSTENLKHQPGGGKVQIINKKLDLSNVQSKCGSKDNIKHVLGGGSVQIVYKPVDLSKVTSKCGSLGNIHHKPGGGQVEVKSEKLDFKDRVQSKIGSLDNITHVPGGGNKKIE
row,Compound,Potency
1,Cc1ccc(-c2nn(-c3ccccc3)cc2/C=C/C(=O)Nc2cccc(S(N)(=O)=O)c2)cc1,14.1 µM (active)
2,O=C(Nc1cccc(NC(=O)c2ccc(Br)cc2)c1)c1ccccc1,inactive
3,Cc1ccc(-c2nnc(-c3ccc(NC(=O)c4cccs4)cc3)o2)cc1,inactive
4,COc1ccc(-c2cn3nc(N4CCCC(C(=O)NCCCOC(C)C)C4)sc3n2)cc1 (centres undefined),inactive
5,Oc1cc(O)c2c(c1)OC(c1ccc(O)c(O)c1)C(O)C2 (centres undefined),14.1 µM (active)
6,CCN(CC)c1ccc(/C=N/Nc2nc(C)cc(C)n2)c(O)c1,inactive
7,COc1ccccc1N1CCN(C2C(=O)c3ccccc3N2C(C)=O)CC1 (centres undefined),inactive
8,COc1ccc(/C=N/S(=O)(=O)c2ccccc2)cc1OC,inactive
9,CC1CCCCN1CC(=O)N1CCCc2c1c(=O)oc1ccc(OCc3ccccc3)cc21 (centres undefined),inactive
10,Cc1cccc(NC(=O)Nc2cccc(Oc3c(F)c(F)c(F)c(F)c3F)c2)c1,8.91 µM (active)
11,CN(C)c1cccc(C(=O)Nc2nc3ccc(S(=O)(=O)NC(C)(C)C)cc3s2)c1,inactive
12,CC(C)(C)OC(=O)N1CCC(c2c(C(=O)Nc3ccc4c(c3)OCO4)cnn2-c2ccccc2)CC1,inactive
13,Cc1ccc(CNS(=O)(=O)c2ccc(C(=O)N(C)C)s2)cc1,inactive
14,COc1ccc(OC)c(-c2noc(N3CCN(c4cc(Cl)ccc4C)CC3)n2)c1,inactive
15,Cc1cccc(NC(=O)Cn2nc(-c3ccc(Cl)cc3)c3ccccc3c2=O)c1,inactive
16,O=C(O)c1ccc(NC(=O)c2cn(-c3ccccc3)nc2-c2ccc(Cl)cc2)cc1,inactive
17,O=C(CSc1nnnn1-c1ccc(O)cc1)c1ccc(F)cc1,inactive
18,COc1ccccc1C(=O)NCCn1cc(SCc2ccccc2Cl)c2ccccc21,inactive
19,O=C(CSc1nc(-c2cccc(F)c2)[nH]c1-c1ccccc1)Nc1ccc2c(c1)OCO2,inactive
20,COc1ccc(C(=O)Nc2ccccc2C(=O)N/N=C/c2ccc(O)c(OC)c2)cc1,inactive
21,COc1ccc(/C=C2\SC(=S)N(CC(=O)NNC(=O)c3ccncc3)C2=O)cc1,inactive
22,COc1ccc(N(CC(=O)NCCc2ccc(Cl)cc2)S(=O)(=O)c2c(C)nn(C)c2C)cc1,inactive

row,Compound,Potency
1,Cc1cc(Nc2ccccc2)nc(N)n1,inactive
2,COc1ccc(-n2c(=O)c3c(c4cc(OC)ccc4n3C)n(Cc3cccc(C)c3)c2=O)cc1,inactive
3,c1ccc2c(Nc3ccncc3)nc(-c3ccc4c(c3)OCO4)nc2c1,10 µM (active)
4,Fc1ccc(C(Nc2ccc(Cl)c(C(F)(F)F)c2)c2nnc(-c3ccccc3)o2)cc1 (centres undefined),inactive
5,c1ccc2c(NCC3CCCO3)nc(-c3ccncc3)nc2c1 (centres undefined),inactive
6,Cc1ccc2oc3c(c(=O)c2c1)C(c1ccc([N+](=O)[O-])cc1)N(CCCN1CCOCC1)C3=O (centres undefined),inactive
7,Cc1cc(C)c(NC(=O)CCc2c(C)nc3c(c(C)nn3C(C)(C)C)c2C)c(C)c1,inactive
8,COc1ccc(C2CC(c3ccccc3)=NN2C(=O)CSc2nccc(=O)[nH]2)cc1 (centres undefined),inactive
9,CCc1ccc(-c2cc(C(=O)NCc3ccco3)c3ccccc3n2)s1,28.2 µM (active)
10,O=C(COC(=O)c1ccccc1)Nc1cccc(S(=O)(=O)N2CCOCC2)c1,inactive
11,Cc1ccc(C)c(N2CCN(c3ccc4cc(S(=O)(=O)N5CCC(C)CC5)ccc4n3)CC2)c1,inactive
12,CCN(CC)CCNC(=O)c1cc2c(=O)oc3ccc(C)cc3c2s1,inactive
13,CCOc1ccc(CNC(=O)c2cc(-c3ccc(Cl)s3)nc3ccccc23)cc1,inactive
14,Cc1ccc(Cl)cc1N1CCN(C(=O)C2CCC(CNS(=O)(=O)c3cccs3)CC2)CC1 (centres undefined),inactive
15,COc1ccc(N(C(=O)c2cccnc2)S(=O)(=O)c2ccc3c(c2)n(C)c(=O)n3C)cc1,inactive
16,COc1ccccc1CNC(=O)CCn1c(=O)c2ccccc2n(CC(=O)Nc2ccc(Br)cc2F)c1=O,inactive
17,CCN(CC)S(=O)(=O)c1ccc2[nH]cc(C(=O)NCCc3ccccc3)c(=O)c2c1,12.6 µM (active) and 14.1 µM (active)
18,CC(=O)Oc1c2c(c3c(c1CC=C(C)C)O[C@@]14C(=CC5CC1C(C)(C)OC4(C/C=C(\C)C(=O)O)C5=O)C3=O)OC(C)(CCC=C(C)C)C=C2 (some centres undefined),35.5 µM (active)
19,O=S(=O)(c1ccccc1)c1nc(-c2ccc(Cl)cc2Cl)oc1N1CCCCC1,inactive
20,CC(C)S(=O)(=O)c1csc(NC(=O)Nc2ccc(Cl)cc2)c1Cl,31.6 µM (active)
21,COc1cccc(NC(=O)NCc2ccc(F)cc2)c1,inactive
22,CCN1CCc2nc3sc(C(=O)Nc4ccccc4OC(F)(F)F)c(N)c3cc2C1,inactive
